Experimental data reported in PubChem BioAssay AID1159580 (chemical genetic matrix, 2015).
Values joined by “and” are separate entries in the source; they are usually repeats but may differ in a detail not shown here. Equal entries are not always repeated. Hit rate of the full screen: of about 5,500 compounds, about 2,000 (36%) were called active. Another 18% or so got no clear call; they are omitted. Cut-off read from the data, not from the text of the source: active = normalized growth mostly below about 0.91 (no sharp cut-off); inconclusive = no clear call, values can overlap the other calls; inactive = mostly above about 0.92. The list shows a part of the results.

Test: chemical genetic growth profiling, strain panel (AID 1159580);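 note: tested at 20 µM; growth read once vehicle control cultures reached saturation at 30 °C; 1 = growth at the plate median or of vehicle wells; lower values mean less growth of the strain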
Conditions: S. cerevisiae deletion strains, growth OD

Measured: normalized growth

CCOC(=O)C(C)(C)Oc1ccc(Cl)cc1
inactive: locus YAL013W, strain DEP1, stronger effect = lower value 1.01 and 0.989 | locus YAL021C, strain ccr4, stronger effect = lower value 0.996 | locus YAL026C, strain drs2, stronger effect = lower value 0.989 | locus YAL030W, strain snc1, stronger effect = lower value 0.976 | locus YAL040C, strain CLN3, stronger effect = lower value 0.985 | locus YBL061C, strain skt5, stronger effect = lower value 0.978 | locus YBR009C, strain hhf1, stronger effect = lower value 0.982 | locus YBR021W, strain FUR4, stronger effect = lower value 0.988 | locus YBR023C, strain chs3, stronger effect = lower value 0.985 | locus YBR171W, strain sec66, stronger effect = lower value 0.973 | locus YBR229C, strain ROT2, stronger effect = lower value 1.01 | locus YBR231C, strain swc5, stronger effect = lower value 0.977 | locus YBR279W, strain paf1, stronger effect = lower value 0.986 | locus YCL011C, strain gbp2, stronger effect = lower value 0.991 | locus YCL016C, strain dcc1, stronger effect = lower value 0.986 | locus YCL029C, strain bik1, stronger effect = lower value 1 | locus YCL061C, strain MRC1, stronger effect = lower value 0.98 | locus YCL069W, strain vba3, stronger effect = lower value 0.981 | locus YCR088W, strain abp1, stronger effect = lower value 0.984 | locus YDL005C, strain med2, stronger effect = lower value 0.972 | locus YDL035C, strain GPR1, stronger effect = lower value 1.01 | locus YDL040C, strain nat1, stronger effect = lower value 0.979 | locus YDL074C, strain BRE1, stronger effect = lower value 1.02 | locus YDL101C, strain DUN1, stronger effect = lower value 0.999 | locus YDL134C, strain PPH21, stronger effect = lower value 0.999 | locus YDL185W, strain tfp1, stronger effect = lower value 1.01 | locus YDL192W, strain arf1, stronger effect = lower value 1.01 | locus YDR001C, strain nth1, stronger effect = lower value 0.983 | locus YDR069C, strain doa4, stronger effect = lower value 0.984 | locus YDR101C, strain arx1, stronger effect = lower value 0.99 | locus YDR137W, strain rgp1, stronger effect = lower value 0.964 | locus YDR150W, strain NUM1, stronger effect = lower value 1 | locus YDR159W, strain sac3, stronger effect = lower value 0.945 | locus YDR162C, strain NBP2, stronger effect = lower value 1.01 | locus YDR195W, strain ref2 0.954 | locus YDR297W, strain sur2, stronger effect = lower value 0.982 | locus YDR318W, strain mcm21, stronger effect = lower value 1 | locus YDR334W, strain swr1, stronger effect = lower value 0.987 | locus YDR335W, strain msn5, stronger effect = lower value 0.986 | locus YDR388W, stronger effect = lower value 0.995 | locus YDR392W, strain spt3, stronger effect = lower value 0.87 | locus YDR502C, strain sam2, stronger effect = lower value 0.996 | locus YEL003W, strain gim4, stronger effect = lower value 0.992 | locus YEL037C, strain rad23, stronger effect = lower value 1.02 | locus YEL061C, strain CIN8 (second series), stronger effect = lower value 0.981 | locus YEL061C, strain CIN8, stronger effect = lower value 1.01 | locus YER002W, strain NOP16, stronger effect = lower value 0.998 | locus YER015W, strain faa2, stronger effect = lower value 0.971 | locus YER016W, strain bim1, stronger effect = lower value 0.984 | locus YER110C, stronger effect = lower value 0.992 | locus YER111C, strain swi4, stronger effect = lower value 0.985 | locus YER155C, strain BEM2 (second series), stronger effect = lower value 0.922 | locus YER155C, strain BEM2, stronger effect = lower value 1 | locus YER167W, strain BCK2, stronger effect = lower value 0.998 | locus YFR010W, strain ubp6, stronger effect = lower value 1.01 | locus YGL078C, strain dbp3, stronger effect = lower value 1.01 | locus YGL086W, strain mad1, stronger effect = lower value 1 | locus YGL167C, strain pmr1, stronger effect = lower value 0.975 | locus YGL173C, strain kem1, stronger effect = lower value 0.984 | locus YGL227W, strain vid30, stronger effect = lower value 0.975 | locus YGL240W, strain doc1, stronger effect = lower value 0.949 | locus YGL248W, strain PDE1, stronger effect = lower value 1.01 | locus YGL253W, strain hxk2, stronger effect = lower value 1 | locus YGR078C, strain PAC10, stronger effect = lower value 1.02 | locus YGR135W, strain pre9, stronger effect = lower value 1 | locus YGR252W, strain gcn5, stronger effect = lower value 0.993 | locus YHR013C, strain ard1, stronger effect = lower value 1.02 | locus YHR027C, strain rpn1, stronger effect = lower value 0.986 | locus YHR030C, strain SLT2, stronger effect = lower value 1.01 and 0.939 | locus YHR079C, strain IRE1 (second series), stronger effect = lower value 1 | locus YHR079C, strain IRE1, stronger effect = lower value 0.946 | locus YHR094C, strain hxt1, stronger effect = lower value 0.993 | locus YHR129C, strain ARP1, stronger effect = lower value 1 | locus YHR142W, strain chs7, stronger effect = lower value 0.993 | locus YHR200W, strain rpn10, stronger effect = lower value 1 | locus YIL066C, strain RNR3, stronger effect = lower value 1.01 | locus YIL073C, strain SPO22, stronger effect = lower value 1.02 | locus YIL125W, strain kgd1, stronger effect = lower value 0.998 | locus YIR030C, strain dcg1, stronger effect = lower value 0.994 | locus YJL092W, strain hpr5, stronger effect = lower value 0.978 | locus YJL095W, strain BCK1 (second series), stronger effect = lower value 0.985 | locus YJL095W, strain BCK1, stronger effect = lower value 0.986 and 0.943 | locus YJL115W, strain asf1, stronger effect = lower value 0.965 | locus YJL129C, strain trk1, stronger effect = lower value 0.973 | locus YJL134W, strain LCB3, stronger effect = lower value 1 | locus YJL154C, strain vps35, stronger effect = lower value 0.992 | locus YJL164C, strain tpk1, stronger effect = lower value 0.985 | locus YJL166W, strain qcr8, stronger effect = lower value 0.978 | locus YJL168C, strain set2, stronger effect = lower value 0.997 | locus YJL187C, strain SWE1 (second series), stronger effect = lower value 1.01 | locus YJL187C, strain SWE1, stronger effect = lower value 0.97 | locus YJR043C, strain POL32, stronger effect = lower value 1 | locus YJR066W, strain TOR1, stronger effect = lower value 0.943
